The source of these data is PubChem BioAssay (EPA / NIEHS).

Details in all cases: mRNA level, 48 h; actives raise or lower the signal
Read-out in experiment [1]: growth arrest and DNA damage 45 (GADD45G), GADD45G (gene 10912)
In words: LTEA_HepaRG_GADD45G: Life Technologies and Expression Analysis (LTEA) Assay for growth arrest and DNA damage 45 (GADD45G) using HepaRG (AID 2283499). The procedure, abridged: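 Concentration-response in HepaRG: 48 h dosing, 0.5% DMSO, highest level 100 uM. GADD45G expression by qRT-PCR, normalised to endogenous controls; bidirectional fit to DMSO.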

Read-out in experiment [2]: Glutamate-cysteine ligase regulatory (GCLM), GCLM (gene 2730)
The experiment is described as follows: LTEA_HepaRG_GCLM: Life Technologies and Expression Analysis (LTEA) Assay for Glutamate-cysteine ligase regulatory (GCLM) using HepaRG (AID 2283500). The procedure, abridged:
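Endpoint is GCLM transcript level by qRT-PCR, normalized to three housekeeping genes, after 48 h chemical exposure of human HepaRG cells (0.5% DMSO vehicle, top 100 uM, half-log dilutions). Fitting was bidirectional relative to DMSO.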

Read-out in experiment [3]: Glutathione S-transferase M3 (GSTM3), GSTM3 (gene 2947)
The experiment is described as follows: LTEA_HepaRG_GSTM3: Life Technologies and Expression Analysis (LTEA) Assay for Glutathione S-transferase M3 (GSTM3) using HepaRG (AID 2283501). The procedure, abridged:
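Expression of GSTM3 is determined by qRT-PCR in human liver HepaRG cells treated 48 h with an 8-point half-log range from 100 uM in 0.5% DMSO.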

Read-out in experiment [4]: Heat shock 70 kDa protein 1 (HSPA1A), gene 3303
In words: LTEA_HepaRG_HSPA1A: Life Technologies and Expression Analysis (LTEA) Assay for Heat shock 70 kDa protein 1 (HSPA1A) using HepaRG (AID 2283502). The method, boiled down: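 Cells were plated and cultured for 48 h, then switched to serum-free induction medium. Chemicals were added at eight half-log concentrations up to 100 uM for 48 h. RNA was then isolated and HSPA1A measured by qRT-PCR with bidirectional curve fitting against DMSO.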

Read-out in experiment [5]: Hypoxia-inducible factor 1-alpha (Homo sapiens) (UniProt Q16665)
In words: LTEA_HepaRG_HIF1A: Life Technologies and Expression Analysis (LTEA) Assay for Hypoxia-inducible factor 1 (HIF1A) Trancription factor using HepaRG (AID 2283503). The method, boiled down:
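HIF1A transcript level read by qRT-PCR (ACTB, GAPDH, POLR2A normalization) after 48 h chemical exposure of HepaRG cultures. Eight half-log concentrations, top 100 uM, 0.5% DMSO vehicle, duplicates; bidirectional curve fit against DMSO baseline.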

Read-out in experiment [6]: 3-Hydroxy-3-Methylglutaryl-CoA Synthase 2 (HMGCS2), HMGCS2 (gene 3158)
In words: LTEA_HepaRG_HMGCS2: Life Technologies and Expression Analysis (LTEA) Assay for 3-Hydroxy-3-Methylglutaryl-CoA Synthase 2 (HMGCS2) using HepaRG (AID 2283504). The method, boiled down: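 This steatosis marker was read as HMGCS2 mRNA change in HepaRG cells treated 48 h with up to 100 uM chemical. Normalisation used housekeeping genes; activity in either direction was fitted relative to 0.5% DMSO vehicle.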

Read-out in the next experiment: HGF (gene 3082)
The experiment is described as follows: LTEA_HepaRG_HGF: Life Technologies and Expression Analysis (LTEA) Assay for Hepatocyte Growth Facto (HGF) using HepaRG (AID 2283505). The method, boiled down:
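Using HepaRG monolayers kept in 0.5% DMSO, chemicals were tested in duplicate over eight half-log concentrations from 100 uM for 48 h. Endpoint: HGF mRNA change relative to DMSO, normalized to ACTB/GAPDH/POLR2A.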

Read-out in experiment [7]: Insulin Like Growth Factor 1 (IGF1), IGF1 (gene 3479)
The experiment is described as follows: LTEA_HepaRG_IGF1: Life Technologies and Expression Analysis (LTEA) Assay for Insulin Like Growth Factor 1 (IGF1) using HepaRG (AID 2283506). The procedure, abridged:
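Cells are thawed, plated and cultured 48 h, then exposed in duplicate to chemical (highest 100 uM, half-log steps, 0.5% DMSO) for another 48 h. Total RNA is analysed by Fluidigm qRT-PCR for IGF1 expression relative to vehicle.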

Read-out in experiment [8]: Intercellular Adhesion Molecule 1 (ICAM1), ICAM1 (gene 3383)
The experiment is described as follows: LTEA_HepaRG_ICAM1: Life Technologies and Expression Analysis (LTEA) Assay for Intercellular Adhesion Molecule 1 (ICAM1) using HepaRG (AID 2283507). The method, boiled down:
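Using the human liver line HepaRG, compounds are tested in duplicate over 48 h at concentrations up to 100 uM. Expression is determined by TaqMan qRT-PCR, normalized to endogenous controls, and analysed relative to 0.5% DMSO vehicle.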

Read-out in experiment [9]: Insulin-like growth factor-binding protein 1 (IGFBP1), IGFBP1 (gene 3484)
The experiment is described as follows: LTEA_HepaRG_IGFBP1: Life Technologies and Expression Analysis (LTEA) Assay for Insulin-like growth factor-binding protein 1 (IGFBP1) using HepaRG (AID 2283508). The procedure, abridged:
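HepaRG, 48 h, 8 conc. (max 100 uM, half-log), duplicates, 0.5% DMSO. Readout: TaqMan qRT-PCR, ACTB/GAPDH/POLR2A normalisation. Fit: bidirectional vs DMSO.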

Activity calls are given as the source filed them. How the source made its calls: active means hit-call score of the fitted dose curve at least 0.9, where 1 is the maximum; inactive means score below 0.9.

Hypoxia-inducible factor 1-alpha (Homo sapiens), sequence (Q16665 whole entry, looked up): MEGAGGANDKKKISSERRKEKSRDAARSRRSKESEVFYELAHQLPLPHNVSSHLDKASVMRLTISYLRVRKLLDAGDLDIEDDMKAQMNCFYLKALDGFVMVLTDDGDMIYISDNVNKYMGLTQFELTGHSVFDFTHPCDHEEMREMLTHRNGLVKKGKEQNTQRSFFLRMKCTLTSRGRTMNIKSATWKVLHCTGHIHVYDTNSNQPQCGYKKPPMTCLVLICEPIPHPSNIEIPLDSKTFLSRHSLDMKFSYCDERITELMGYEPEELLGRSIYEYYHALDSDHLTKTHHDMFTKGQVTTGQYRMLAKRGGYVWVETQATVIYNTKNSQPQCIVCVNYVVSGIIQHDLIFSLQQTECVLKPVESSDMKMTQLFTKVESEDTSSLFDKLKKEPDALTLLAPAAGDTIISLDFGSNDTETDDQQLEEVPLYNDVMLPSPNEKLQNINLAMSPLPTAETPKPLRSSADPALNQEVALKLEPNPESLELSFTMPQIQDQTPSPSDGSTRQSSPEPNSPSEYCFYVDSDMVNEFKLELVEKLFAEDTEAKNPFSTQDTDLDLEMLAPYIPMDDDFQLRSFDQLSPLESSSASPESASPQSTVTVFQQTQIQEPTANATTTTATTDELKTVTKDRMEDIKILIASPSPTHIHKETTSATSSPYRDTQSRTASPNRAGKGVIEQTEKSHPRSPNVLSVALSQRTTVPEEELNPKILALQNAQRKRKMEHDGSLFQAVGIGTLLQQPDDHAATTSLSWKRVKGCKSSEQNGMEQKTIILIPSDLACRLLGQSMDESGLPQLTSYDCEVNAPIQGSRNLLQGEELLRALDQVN

`O=[N+]([O-])c1ccccc1`: the call in experiment [1], in [2], in experiment [3], in experiment [4], in experiment [5] and in experiment [6] was inactive. Also, the molecule was called inactive (with HGF (gene 3082); in experiment [7]; in experiment [8]; in experiment [9]).
As to `CCCCc1ccccc1`, the call in experiment [1], in [2], in [3], in [4], in [5] and in experiment [6] was inactive. In addition, the molecule was called inactive (with HGF (gene 3082); in [7]; in experiment [8]; in [9]).
Consider `Cc1ccc([N+](=O)[O-])cc1C`, for which the result in experiment [1], in experiment [2], in experiment [3], in experiment [4], in [5] and in experiment [6] was inactive. Further, the molecule was called inactive (in the experiment with HGF (gene 3082); in [7]; in experiment [8]; in experiment [9]).
As for `CCOP(=S)(OCC)SCSCC`, the outcome in experiment [1], in experiment [2], in experiment [3], in [4], in experiment [5] and in [6] was inactive. Moreover, the result (with HGF (gene 3082); in experiment [7]; in experiment [8]; in experiment [9]) was inactive.
With `c1ccc(OP(Oc2ccccc2)Oc2ccccc2)cc1`, the molecule was called inactive in experiment [1], in experiment [2], in [3], in experiment [4], in experiment [5] and in experiment [6]. For the same molecule, the outcome (in the experiment with HGF (gene 3082); in experiment [7]; in experiment [8]; in experiment [9]) was inactive.
For `O=C(O)C(Cl)Cl`, the molecule was called inactive in experiment [1], in experiment [2], in experiment [3], in experiment [4], in experiment [5] and in [6]. The molecule was called inactive (with HGF (gene 3082); in experiment [7]; in experiment [8]; in experiment [9]).
Turning to `CCCCN(CCCC)SN(C)C(=O)Oc1cccc2c1OC(C)(C)C2`, the molecule was classed as inactive in experiment [1], in experiment [2], in experiment [3], in experiment [4], in [5] and in experiment [6]. Also, the molecule was classed as inactive (with HGF (gene 3082); in experiment [7]; in [8]; in [9]).
As to `CCOc1ccc(C(C)(C)COCc2cccc(Oc3ccccc3)c2)cc1`, the molecule was called inactive in experiment [1], in experiment [2], in experiment [3], in experiment [4], in [5] and in experiment [6]. For the same molecule, the molecule was classed as inactive (in the experiment with HGF (gene 3082); in experiment [8]; in [9]). For the same molecule, the AC50 in experiment [7] was 12.4 µM (active).
Consider `CCCCCCCc1ccc(O)cc1`, for which the outcome in experiment [1], in experiment [2], in experiment [3], in experiment [4], in [5] and in experiment [6] was inactive. Besides, the molecule was called inactive (with HGF (gene 3082); in experiment [7]; in experiment [8]; in [9]).
For the molecule `Nc1ccc(Cl)cc1`, the molecule was classed as inactive in experiment [1], in experiment [2], in experiment [3], in experiment [4], in [5] and in experiment [6]. In addition, the result (with HGF (gene 3082); in experiment [7]; in experiment [8]; in experiment [9]) was inactive.
With `CCNc1nc(Cl)nc(NC(C)(C)C)n1`, the molecule was called inactive in [1], in experiment [2], in experiment [3], in [4], in experiment [5] and in experiment [6]. For the same molecule, the molecule was classed as inactive (with HGF (gene 3082); in [8]; in experiment [9]). In addition, in [7], the AC50 was 13.1 µM (active).
As for `CCCCN(CCCC)N=O`, the outcome in [1], in experiment [2], in [3], in experiment [4], in experiment [5] and in experiment [6] was inactive. For the same molecule, the call (with HGF (gene 3082); in experiment [7]; in [8]; in experiment [9]) was inactive.
As for `Nc1ccc2ccccc2c1`, the molecule was classed as inactive in experiment [1], in [2], in [3], in [4], in experiment [5] and in experiment [6]. Also, the outcome (with HGF (gene 3082); in experiment [7]; in [8]; in experiment [9]) was inactive.
In the case of `c1ccc2c(c1)Nc1ccccc1S2`, the molecule was called inactive in [1], in [2], in experiment [3], in experiment [4], in [5] and in experiment [6]. For the same molecule, the result (in the experiment with HGF (gene 3082); in experiment [8]; in [9]) was inactive. In addition, the AC50 in [7] was 50 µM (active).
For `c1nc[nH]n1`, the molecule was called inactive (in experiment [1]; in experiment [2]; in experiment [4]; in experiment [5]; in experiment [6]; in the experiment with HGF (gene 3082)). The result in experiment [7] and in experiment [9] was inactive. In addition, the AC50 was 12.6 µM (active) in experiment [3] and 0.112 µM (active) in experiment [8].
`CCN(CC)c1ccccc1`: the result in experiment [1], in [2], in experiment [3], in experiment [4], in experiment [5] and in [6] was inactive. Besides, the result (with HGF (gene 3082); in experiment [7]; in [8]; in [9]) was inactive.
Regarding `CC(Cl)(Cl)C(=O)O`, the outcome in experiment [1], in experiment [2], in [3], in experiment [4], in experiment [5] and in experiment [6] was inactive. Further, the molecule was classed as inactive (in the experiment with HGF (gene 3082); in experiment [7]; in experiment [8]; in [9]).
In the case of `CCOC(=O)c1ccccc1C(=O)OCC`, the molecule was called inactive in experiment [1], in [2], in experiment [3], in experiment [4], in experiment [5] and in experiment [6]. Besides, the molecule was classed as inactive (with HGF (gene 3082); in experiment [7]; in experiment [8]; in experiment [9]).
As to `CCC1(c2ccccc2)C(=O)N=C(O)NC1=O` (stereo not given), the result in experiment [1], in experiment [2], in [3], in experiment [4], in [5] and in experiment [6] was inactive. In addition, the call (with HGF (gene 3082); in experiment [7]; in [8]; in [9]) was inactive.
For the molecule `ClC1=C(Cl)C2(Cl)C3C(Cl)C(Cl)CC3C1(Cl)C2(Cl)Cl` (stereo not given), the result (in experiment [1]; in experiment [3]; in experiment [4]; with HGF (gene 3082); in experiment [8]; in experiment [9]) was inactive. Moreover, the AC50 in [2] was 50 µM (active); in experiment [5] it was 4.98 µM (active); in experiment [6], 31.7 µM (active); in experiment [7] it was 23.5 µM (active).
On to `CN(C)C(=O)Cl`, for which the outcome in experiment [1], in [2], in experiment [3], in experiment [4], in experiment [5] and in experiment [6] was inactive. For the same molecule, the outcome (with HGF (gene 3082); in experiment [7]; in experiment [8]; in experiment [9]) was inactive.

Usually AC50 stands for the midpoint of the concentration-response curve, whichever way the signal moves.
